{"source": "a collection of fitness landscapes (doi:10.1126/science.1257360)", "parents": {"B1": {"name": "PhoQ; a variant is named by its letters at X, in order, P23837 (parent)", "chain": "MKKLLRLFFPLSLRVRFLLATAAVVLVLSLAYGMVALIGYSVSFDKTTFRLLRGESNLFYTLAKWENNKLHVELPENIDKQSPTMTLIYDENGQLLWAQRDVPWLMKMIQPDWLKSNGFHEIEADVNDTSLLLSGDHSIQQQLQEVREDDDDAEMTHSVAVNVYPATSRMPKLTIVVVDTIPVELKSSYMVWSWFIYVLSANLLLVIPLLWVAAWWSLRPIEALAKEVRELEEHNRELLNPATTRELTSLVRNLNRLLKSERERYDKYRTTLTDLTHSLKTPLXXLQXXLRSLRSEKMSVSDAEPVMLEQISRISQQIGYYLHRASMRGGTLLSRELHPVAPLLDNLTSALNKVYQRKGVNISLDISPEISFVGEQNDFVEVMGNVLDNACKYCLEFVEISARQTDEHLYIVVEDDGPGIPLSKREVIFDRGQRVDTLRPGQGVGLAVAREITEQYEGKIVAGESMLGGARMEVIFGRQHSAPKDE"}}, "note": "Whole data set: some 140,000 sequences, median “enrichment ratio after two sorts for PhoP signalling” near 0, cut for the highest 2% near 11. What follows is part of a selection rich in the highest values, with near analogues and random picks from the rest.", "data": [{"variants_of": "B1", "test": "enrichment ratio after two sorts for PhoP signalling (ratio (wild type AVST 3.29)); higher = more functional", "settings": "with PhoP (E. coli)", "values": [{"variant": "KPWY", "enrichment ratio": "≤ 0.25"}, {"variant": "TYSW", "enrichment ratio": "≤ 0.25"}, {"variant": "HHAG", "enrichment ratio": "≤ 0.25"}, {"variant": "IFAS", "enrichment ratio": "≤ 0.25"}, {"variant": "MQIG", "enrichment ratio": "≤ 0.25"}, {"variant": "LTCM", "enrichment ratio": "≤ 0.25"}, {"variant": "ITCM", "enrichment ratio": 1}, {"variant": "YTCM", "enrichment ratio": 11.5}, {"variant": "TTCM", "enrichment ratio": 24.5}, {"variant": "YHCM", "enrichment ratio": "≤ 0.25"}, {"variant": "PLCM", "enrichment ratio": "≤ 0.25"}, {"variant": "NTCM", "enrichment ratio": "≤ 0.25"}, {"variant": "SLCM", "enrichment ratio": 16.9}, {"variant": "WLCM", "enrichment ratio": "≤ 0.25"}, {"variant": "FTCM", "enrichment ratio": 7.68}, {"variant": "STCM", "enrichment ratio": 13.3}, {"variant": "RTCM", "enrichment ratio": "≤ 0.25"}, {"variant": "RMAR", "enrichment ratio": "≤ 0.25"}, {"variant": "LPWH", "enrichment ratio": "≤ 0.25"}, {"variant": "KMFP", "enrichment ratio": "≤ 0.25"}, {"variant": "IDIW", "enrichment ratio": "≤ 0.25"}, {"variant": "DRHH", "enrichment ratio": "≤ 0.25"}, {"variant": "ITAF", "enrichment ratio": "≤ 0.25"}, {"variant": "YATV", "enrichment ratio": "≤ 0.25"}, {"variant": "TANV", "enrichment ratio": 17.9}, {"variant": "KATV", "enrichment ratio": "≤ 0.25"}, {"variant": "KANV", "enrichment ratio": "≤ 0.25"}, {"variant": "NAMN", "enrichment ratio": "≤ 0.25"}, {"variant": "TAMN", "enrichment ratio": 59.7}, {"variant": "TATV", "enrichment ratio": 13.6}, {"variant": "TAVC", "enrichment ratio": 1.35}, {"variant": "TAMG", "enrichment ratio": 17.2}, {"variant": "TAVG", "enrichment ratio": "≤ 0.25"}, {"variant": "KAMN", "enrichment ratio": "≤ 0.25"}, {"variant": "YANV", "enrichment ratio": "≤ 0.25"}, {"variant": "YFEP", "enrichment ratio": "≤ 0.25"}, {"variant": "NMRI", "enrichment ratio": "≤ 0.25"}, {"variant": "YHGP", "enrichment ratio": "≤ 0.25"}, {"variant": "TWHF", "enrichment ratio": "≤ 0.25"}, {"variant": "LTFD", "enrichment ratio": "≤ 0.25"}, {"variant": "HWNR", "enrichment ratio": "≤ 0.25"}, {"variant": "WEAV", "enrichment ratio": "≤ 0.25"}, {"variant": "KAMP", "enrichment ratio": "≤ 0.25"}, {"variant": "WWAY", "enrichment ratio": "≤ 0.25"}, {"variant": "LLHT", "enrichment ratio": "≤ 0.25"}, {"variant": "HMSL", "enrichment ratio": "≤ 0.25"}, {"variant": "PQVE", "enrichment ratio": "≤ 0.25"}, {"variant": "HHWE", "enrichment ratio": "≤ 0.25"}, {"variant": "TAPV", "enrichment ratio": "≤ 0.25"}, {"variant": "TAVA", "enrichment ratio": "≤ 0.25"}, {"variant": "LQQS", "enrichment ratio": "≤ 0.25"}, {"variant": "IAGF", "enrichment ratio": "≤ 0.25"}, {"variant": "TAMS", "enrichment ratio": 7.61}, {"variant": "TAGF", "enrichment ratio": 13.2}, {"variant": "LQQF", "enrichment ratio": "≤ 0.25"}, {"variant": "YAGF", "enrichment ratio": "≤ 0.25"}, {"variant": "TAQS", "enrichment ratio": 14.2}, {"variant": "TAMV", "enrichment ratio": 14.2}, {"variant": "TAQF", "enrichment ratio": 14}, {"variant": "TAHF", "enrichment ratio": 10.3}, {"variant": "KVFQ", "enrichment ratio": "≤ 0.25"}, {"variant": "TFVR", "enrichment ratio": "≤ 0.25"}, {"variant": "QGQK", "enrichment ratio": "≤ 0.25"}, {"variant": "PHIC", "enrichment ratio": "≤ 0.25"}, {"variant": "NSGR", "enrichment ratio": "≤ 0.25"}, {"variant": "SWSS", "enrichment ratio": "≤ 0.25"}, {"variant": "AQVW", "enrichment ratio": "≤ 0.25"}, {"variant": "THPY", "enrichment ratio": "≤ 0.25"}, {"variant": "YAMF", "enrichment ratio": "≤ 0.25"}, {"variant": "TAWV", "enrichment ratio": 12.8}, {"variant": "KAAF", "enrichment ratio": "≤ 0.25"}, {"variant": "NAAF", "enrichment ratio": "≤ 0.25"}, {"variant": "TAMF", "enrichment ratio": 19.6}, {"variant": "TAWI", "enrichment ratio": 10.7}, {"variant": "TAAF", "enrichment ratio": 18.4}, {"variant": "TAVK", "enrichment ratio": "≤ 0.25"}, {"variant": "IAMF", "enrichment ratio": "≤ 0.25"}, {"variant": "DPRG", "enrichment ratio": "≤ 0.25"}, {"variant": "GCCQ", "enrichment ratio": 8.03}, {"variant": "NNVY", "enrichment ratio": "≤ 0.25"}, {"variant": "MPPF", "enrichment ratio": "≤ 0.25"}, {"variant": "QTGS", "enrichment ratio": 0.628}, {"variant": "SDDV", "enrichment ratio": 0.265}, {"variant": "WLTS", "enrichment ratio": "≤ 0.25"}, {"variant": "AVSI", "enrichment ratio": 13.1}, {"variant": "AVVG", "enrichment ratio": 11.2}, {"variant": "AVMG", "enrichment ratio": 2.13}, {"variant": "AVCA", "enrichment ratio": 6.97}, {"variant": "AVDH", "enrichment ratio": "≤ 0.25"}, {"variant": "AVTG", "enrichment ratio": 11.3}, {"variant": "HSNG", "enrichment ratio": "≤ 0.25"}, {"variant": "ERPM", "enrichment ratio": "≤ 0.25"}, {"variant": "QHPH", "enrichment ratio": "≤ 0.25"}, {"variant": "LVHC", "enrichment ratio": 15}, {"variant": "LPHC", "enrichment ratio": "≤ 0.25"}, {"variant": "QLDN", "enrichment ratio": "≤ 0.25"}, {"variant": "QVDS", "enrichment ratio": 1.54}, {"variant": "QVDY", "enrichment ratio": 11.3}, {"variant": "LNHC", "enrichment ratio": "≤ 0.25"}, {"variant": "QVDN", "enrichment ratio": 11.3}, {"variant": "QLNM", "enrichment ratio": "≤ 0.25"}, {"variant": "QLWM", "enrichment ratio": 12.6}, {"variant": "QLCK", "enrichment ratio": "≤ 0.25"}, {"variant": "FVDN", "enrichment ratio": "≤ 0.25"}, {"variant": "TVDY", "enrichment ratio": "≤ 0.25"}, {"variant": "LLFG", "enrichment ratio": "≤ 0.25"}, {"variant": "YKSC", "enrichment ratio": "≤ 0.25"}, {"variant": "GCVC", "enrichment ratio": "≤ 0.25"}, {"variant": "HYNH", "enrichment ratio": "≤ 0.25"}, {"variant": "QPWG", "enrichment ratio": "≤ 0.25"}, {"variant": "QSDS", "enrichment ratio": 20.8}, {"variant": "QSDA", "enrichment ratio": 7.1}, {"variant": "KSDH", "enrichment ratio": "≤ 0.25"}, {"variant": "QADS", "enrichment ratio": 3.89}, {"variant": "QRWG", "enrichment ratio": "≤ 0.25"}, {"variant": "QEDH", "enrichment ratio": "≤ 0.25"}, {"variant": "QADY", "enrichment ratio": 11.7}, {"variant": "KADY", "enrichment ratio": "≤ 0.25"}, {"variant": "QSDK", "enrichment ratio": "≤ 0.25"}, {"variant": "QSWG", "enrichment ratio": 18}, {"variant": "QSDH", "enrichment ratio": 18.9}, {"variant": "QIRT", "enrichment ratio": "≤ 0.25"}, {"variant": "QYHW", "enrichment ratio": "≤ 0.25"}, {"variant": "CPHF", "enrichment ratio": "≤ 0.25"}, {"variant": "NKSG", "enrichment ratio": "≤ 0.25"}, {"variant": "VAGL", "enrichment ratio": 1.62}, {"variant": "RRLA", "enrichment ratio": "≤ 0.25"}, {"variant": "QPDI", "enrichment ratio": "≤ 0.25"}, {"variant": "QSHI", "enrichment ratio": 15.9}, {"variant": "QSHF", "enrichment ratio": 9.45}, {"variant": "QEAM", "enrichment ratio": "≤ 0.25"}, {"variant": "KSDI", "enrichment ratio": "≤ 0.25"}, {"variant": "KNHV", "enrichment ratio": "≤ 0.25"}, {"variant": "QSDI", "enrichment ratio": 14.8}, {"variant": "QSHV", "enrichment ratio": 11.3}, {"variant": "QSAM", "enrichment ratio": 14.5}, {"variant": "QSGV", "enrichment ratio": 3.83}, {"variant": "KSHI", "enrichment ratio": "≤ 0.25"}, {"variant": "QAAM", "enrichment ratio": "≤ 0.25"}, {"variant": "SNHK", "enrichment ratio": "≤ 0.25"}, {"variant": "ELHR", "enrichment ratio": "≤ 0.25"}, {"variant": "RESM", "enrichment ratio": "≤ 0.25"}, {"variant": "NKRK", "enrichment ratio": "≤ 0.25"}, {"variant": "MWRP", "enrichment ratio": "≤ 0.25"}, {"variant": "GFQI", "enrichment ratio": "≤ 0.25"}, {"variant": "NFAP", "enrichment ratio": "≤ 0.25"}, {"variant": "QSGM", "enrichment ratio": 21.6}, {"variant": "QPWA", "enrichment ratio": "≤ 0.25"}, {"variant": "QSWM", "enrichment ratio": 11.9}, {"variant": "QSGD", "enrichment ratio": "≤ 0.25"}, {"variant": "QRWA", "enrichment ratio": "≤ 0.25"}, {"variant": "QSCK", "enrichment ratio": "≤ 0.25"}, {"variant": "QSWA", "enrichment ratio": 14.9}, {"variant": "QSLA", "enrichment ratio": "≤ 0.25"}, {"variant": "QSRM", "enrichment ratio": "≤ 0.25"}, {"variant": "QSTH", "enrichment ratio": "≤ 0.25"}, {"variant": "QSPM", "enrichment ratio": "≤ 0.25"}, {"variant": "QSWI", "enrichment ratio": 21.7}, {"variant": "WMFH", "enrichment ratio": "≤ 0.25"}, {"variant": "WHID", "enrichment ratio": "≤ 0.25"}, {"variant": "WSCR", "enrichment ratio": "≤ 0.25"}, {"variant": "TVMI", "enrichment ratio": 1.87}, {"variant": "WGFP", "enrichment ratio": "≤ 0.25"}, {"variant": "HKEM", "enrichment ratio": "≤ 0.25"}, {"variant": "ESDT", "enrichment ratio": "≤ 0.25"}, {"variant": "QENM", "enrichment ratio": "≤ 0.25"}, {"variant": "KSNM", "enrichment ratio": "≤ 0.25"}, {"variant": "QSHP", "enrichment ratio": "≤ 0.25"}, {"variant": "KSDY", "enrichment ratio": "≤ 0.25"}, {"variant": "QSWY", "enrichment ratio": 7.32}, {"variant": "QSNM", "enrichment ratio": 13.1}, {"variant": "QSHQ", "enrichment ratio": 22.4}, {"variant": "QYMG", "enrichment ratio": "≤ 0.25"}, {"variant": "QYWG", "enrichment ratio": 16.3}, {"variant": "QSDY", "enrichment ratio": 14.5}, {"variant": "QYWI", "enrichment ratio": "≤ 0.25"}, {"variant": "QSTD", "enrichment ratio": "≤ 0.25"}, {"variant": "HQNG", "enrichment ratio": "≤ 0.25"}, {"variant": "FDDI", "enrichment ratio": "≤ 0.25"}, {"variant": "SMYF", "enrichment ratio": "≤ 0.25"}, {"variant": "YYYI", "enrichment ratio": "≤ 0.25"}, {"variant": "FAGN", "enrichment ratio": "≤ 0.25"}, {"variant": "ICGK", "enrichment ratio": "≤ 0.25"}, {"variant": "IRTW", "enrichment ratio": "≤ 0.25"}, {"variant": "QGGM", "enrichment ratio": 4.35}, {"variant": "QVHC", "enrichment ratio": "≤ 0.25"}, {"variant": "QSWD", "enrichment ratio": 22.4}, {"variant": "QPDM", "enrichment ratio": "≤ 0.25"}, {"variant": "QLHC", "enrichment ratio": 21.3}, {"variant": "QPWD", "enrichment ratio": "≤ 0.25"}, {"variant": "QRHC", "enrichment ratio": "≤ 0.25"}, {"variant": "FFDM", "enrichment ratio": "≤ 0.25"}, {"variant": "QSDM", "enrichment ratio": 13.7}, {"variant": "QRWD", "enrichment ratio": "≤ 0.25"}, {"variant": "QGDM", "enrichment ratio": 27.5}, {"variant": "KSDM", "enrichment ratio": "≤ 0.25"}]}]}
